# The list is not random: actives were taken first. Their share in the collection is about 1.3%.
# TRPV1 ag – human TRPV1 agonism. activation, % at 8.33 µM. hit rate 0.19% among 320,000. TRPV1-expressing cells, Fluo-8 calcium influx, agonist mode; in the data active means activation above about 80%; inconclusive means between about 30% and that limit
#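 TRPV1-expressing cells were cultured overnight at 35.5C and loaded with Fluo-8 calcium dye for 40 to 90 min at room temperature. After a 10 s baseline, compound was added and calcium influx was read kinetically for 3 min (ex 480/em 520 nm).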
# hERG WT inh – blocks the wildtype human KCNH2 potassium channel; Q12809; U2OS, BacMam KCNH2, thallium flux FluxOr; active compounds read low; activity change, % at 1.84 µM; hit rate 0.37% among 340,000; AID 720551;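 active means maximum activity change below -70%; inconclusive means maximum activity change between -70% and -50%; inactive means maximum activity change above -50%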
#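 U2OS cells were transduced with wild-type KCNH2 virus (2.03 x 10^8 / mL) for 4 h at room temperature, then cultured overnight at 37 C. Thallium flux was read with FluxOr dye. Rate constants were normalized to DMSO controls.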
# TRPML1 ag – activates the human TRPML1 channel | Q9GZU1 | TRPML1-expressing cells, Ca2+ dye fluorescence, FDSS | activation, % (no concentration beside the values) | hit rate 0.12% among 410,000; in the data active means activation above about 50%; inconclusive means mostly about 30% to 49%
# Target sequence (Q9GZU1 whole entry, looked up): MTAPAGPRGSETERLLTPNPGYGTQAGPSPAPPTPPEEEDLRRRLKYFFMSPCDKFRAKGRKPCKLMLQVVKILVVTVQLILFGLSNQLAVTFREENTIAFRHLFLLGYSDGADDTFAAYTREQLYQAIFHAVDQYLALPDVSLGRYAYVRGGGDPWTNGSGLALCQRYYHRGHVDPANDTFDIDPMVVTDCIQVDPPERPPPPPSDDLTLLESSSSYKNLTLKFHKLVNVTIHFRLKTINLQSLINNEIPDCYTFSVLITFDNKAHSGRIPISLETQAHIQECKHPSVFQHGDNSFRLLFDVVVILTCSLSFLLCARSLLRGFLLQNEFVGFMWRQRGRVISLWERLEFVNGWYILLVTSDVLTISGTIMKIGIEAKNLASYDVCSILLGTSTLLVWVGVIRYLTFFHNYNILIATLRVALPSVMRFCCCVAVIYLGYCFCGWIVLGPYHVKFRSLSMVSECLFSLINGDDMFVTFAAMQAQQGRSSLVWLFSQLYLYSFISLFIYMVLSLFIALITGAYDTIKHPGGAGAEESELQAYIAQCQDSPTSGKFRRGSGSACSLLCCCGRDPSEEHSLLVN
#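 Kinetic FDSS Ca2+ read in Tet-induced TRPML1-DL cells (ABD Ca8 dye plus quencher, 45-90 min RT loading): baseline, then compound, then 110 s agonist window; EC80 agonist 54-4 at 4uM final added afterwards for a 110 s antagonist window.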
# TRPV1 potentiator – human TRPV1 potentiation. Q8NER1. hit rate 0.02% among 320,000. AID 540277. potentiation, % at 8.33 µM. TRPV1-expressing cells, Fluo-8 calcium influx, capsaicin EC20 potentiation; in the data active means potentiation above about 80%; inconclusive means between about 30% and that limit
#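 Cells expressing TRPV1 were dye-loaded with Fluo-8 and read kinetically: 10 s baseline, 3 min after compound (agonist portion), then 2 min after EC20 capsaicin (allosteric enhancer portion). Calcium-bound dye fluorescence at 480/520 nm.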
# TRPML1 inh – human mucolipin-1 channel inhibition; Q9GZU1; TRPML1-inducible cells, Ca2+ dye fluorescence, FDSS; active compounds read low; inhibition of EC80 agonist-evoked calcium signal; activity change, negative = inhibition, % (no concentration beside the values); hit rate 0.02% among 390,000; in the data active means activity change below about -50%; inconclusive means between about -30% and that limit;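 further: stimulus is agonist 54-4 at its EC80 concentration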
#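 Calcium fluorescence in TRPML1-DL cells induced overnight with Tet: a 110 s read after compound pin addition, then a 110 s antagonist read after challenge with 54-4 at 4 uM final (EC80).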
# KCNH2 3.1 inh – inhibitors of human KCNH2 3.1 potassium channel isoform | U2OS KCNH2 3.1, thallium flux FluxOr; active compounds read low | activity change, % (tested at about 1.8 µM) | hit rate 0.95% among 340,000 | AID 720553;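 active means maximum activity change below -70%; inconclusive means maximum activity change from -70% to -50%; inactive means maximum activity change above -50%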;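 further: thallium influx rate constant from kinetic fluorescence after stimulation buffer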
#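 Steps: virus added to U2OS suspension (4 h, RT, dark); medium with 10% FBS added, cells plated, 37 C overnight; FluxOr/Red40 loading buffer 45 min RT; stimulation buffer, 2 min kinetic read; rate constant normalized.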
# Hits are given with their value; . = inactive; ? = inconclusive; / = no result shown.
SMILES,TRPV1 ag,hERG WT inh,TRPML1 ag,TRPV1 potentiator,TRPML1 inh,KCNH2 3.1 inh
CCNC(=S)NCc1ccc(Cl)cc1,/,.,.,/,.,.
CCOc1cccc2sc(N(CCN(C)C)C(=O)c3cc4ccccc4cc3OC)nc12,.,.,.,.,.,-79
Cc1ccc(CNC(=O)Cn2ccn(-c3ccc(F)cc3)c(=O)c2=O)cc1,/,/,.,/,.,/
Cc1cc(C)c(S(=O)(=O)NCc2cccnc2)cc1C,.,.,.,.,.,.
O=C(Nc1ccccc1Oc1cccnc1)C1CCCN(C/C=C/c2ccccc2)C1 (configuration not stated),.,.,.,.,.,-85
Nc1cc(=O)n(Cc2ccccc2)c(=O)n1-c1ccc(Cl)cc1,.,.,.,.,.,.
COc1ccc(CC(=O)Nc2cccc3ncccc23)cc1OC,.,.,.,.,.,.
Cc1cc(NC(=O)CCC(=O)N(C(C(=O)NC(C)(C)C)c2ccccc2Cl)C(C)(C)C)no1 (configuration not stated),.,.,.,.,.,-165
Cc1cc(/C=C2\NC(=S)N(C)C2=O)ccc1N1CCCC1,88.9,-80.2,94.0,.,.,/
Cc1ccc(CN2C3CCCC2CC(NC(=O)c2ccc(F)cc2)C3)cc1 (configuration not stated),.,?,.,.,.,-80.2
COc1ccc(NC(=O)CN2CCN(CC(=O)Nc3ccccc3Cl)CC2)cc1,.,.,.,.,.,-85.5
Cc1[nH]c2ccccc2c1C(=O)C(=O)NC1CC(=O)N(c2ccccc2)C1 (configuration not stated),/,/,.,/,.,/
O=C(CNC(=O)/C(=C/c1ccccc1)NC(=O)c1ccc(Br)cc1)OCc1ccccc1,.,.,.,.,.,-85
CC[N+](CC)(CC)c1ccc(/C=C/c2ccc3ccccc3n2)cc1,/,/,.,/,/,/
Cc1cccc(C(=O)Nc2nnc(-c3ccc(C(C)(C)C)cc3)s2)c1,.,.,.,.,.,-89
CCC(C)c1ccc(NC(=S)NCc2cccnc2)cc1 (configuration not stated),?,.,.,.,.,-93.7
CC(=O)Nc1ccc(OC(=O)c2cccs2)cc1,.,.,.,.,.,-93
O=C(CN1CCN(Cc2ccccc2)CC1)N1CCCCCC1,.,.,.,.,.,-83.2
CCOC(=O)c1ccc(CN(Cc2ccccc2C)S(=O)(=O)c2ccc(F)c(C)c2)cc1,/,/,.,/,.,/
O=C(COC(=O)C12CC3CC(CC(C3)C1)C2)Nc1ccc2[nH]c(=O)[nH]c2c1,92,.,.,.,.,.
COC(=O)CNS(=O)(=O)c1ccc(C)cc1,.,.,.,.,.,.
CCCN(CCC)CCCNC(=O)c1sc2nc3n(c(=O)c2c1C)CCC3,/,/,.,/,.,/
COC(=O)[C@@]1(C)[C@H]2C(=O)N(Cc3ccccc3)C(=O)[C@H]2[C@H]2CN=C(SCC(=O)c3ccccc3)N21,/,.,.,/,.,-80
Cc1nc2c(n1C1CCCCC1)C(=O)c1ccccc1C2=O,.,.,65,.,.,.
Cc1ccc(Sc2ccc(CO)cc2[N+](=O)[O-])cc1,.,.,.,.,.,.
SMILES,TRPV1 ag,hERG WT inh,TRPML1 ag,TRPV1 potentiator,TRPML1 inh,KCNH2 3.1 inh
C=CCn1c(SCC(=O)Nc2ccc(N3CCOCC3)cc2)nnc1-c1ccncc1,.,.,.,.,.,.
CSc1cccc(NC(=O)N2CCN(S(=O)(=O)c3ccc4c(ccn4C)c3)CC2)c1,/,/,.,/,.,/
CN(C)S(=O)(=O)Oc1ccc(C(=O)Nc2ccc([N+](=O)[O-])cc2)cc1,.,.,.,.,.,.
O=C(Nc1ccc(Cl)c(Cl)c1)C1=Cc2ccccc2OC1,87.5,.,.,.,.,.
CN(C)c1ccc(/C=C/c2ccnc3ccc(F)cc23)cc1,/,/,.,/,/,/
CCN(Cc1nc2cc(Cl)ccc2c(=O)[nH]1)C(=O)c1nn(C)c(=O)c2ccccc12,.,.,.,.,.,.
COc1ccc(C(=O)NCCCC2CCCC2)cc1OC1CCN(C(C)C)CC1,/,.,.,/,.,-94
CCCn1ncc(CN2CCC(n3nccc3NC(=O)c3ccccc3Cl)CC2)c1C,.,-88,.,.,.,?
CCOc1ccc(C(=O)Nc2cccc(-n3cnnn3)c2)cc1OCC,.,.,.,.,.,.
O=C(CN1CCN(c2ccc(F)cc2)CC1)NCc1ccc(Cl)cc1,.,.,.,.,.,-77.0
Fc1ccccc1CNC(=S)NCc1ccc(Cl)cc1,84.1,.,.,.,.,.
CN1CCN(Cc2ccc(Sc3ccc(Cl)cc3)c([N+](=O)[O-])c2)CC1,.,-95.9,.,.,.,-89.6
COC(=O)c1c(O)cc(C(C)(C)C)n(-c2ccc(F)cc2)c1=O,.,-115.8,.,.,.,-215.6
NC(=O)c1ccccc1NC(=O)CN1CCCCCC1,.,.,.,.,.,.
O=C(NCC(c1ccco1)S(=O)(=O)c1ccc(Cl)cc1)c1ccccc1F (configuration not stated),/,/,.,/,.,/
O=[N+]([O-])c1ccc(CN2CCN(c3ccc4ccccc4n3)CC2)cc1,.,?,.,.,.,-99
COc1ccc(NC(=O)CN2CCN(CC(=O)Nc3ccc(F)cc3)CC2)cc1Cl,.,.,.,.,.,-91.2
COc1cccc(CNC(=O)c2ccc3c(c2)nc2n3CCOC2)c1OC,/,/,.,/,.,/
O=[N+]([O-])c1ccc(/C=N/Nc2ccc3ccccc3c2)o1,.,.,.,.,.,.
COc1cc(Cl)c(C)cc1NC(=O)Cc1cccs1,.,.,.,?,.,.
CCn1c(=N)c(C(=O)OC)cc2c(=O)n3ccccc3nc21,.,/,/,.,/,/
COc1ccc(NC(=O)CN2CCN(CC(=O)Nc3ccc(F)cc3F)CC2)cc1,.,-120.4,.,.,.,-117.0
COCCn1nnnc1C(c1ccc(OC)cc1OC)N1CCN(c2ccccc2)CC1 (configuration not stated),.,.,.,.,.,.
COc1cccc(CCNc2ncnc3c2nnn3C)c1,/,/,.,/,.,/
COc1ccc(OC)c(/C=C/c2c3ccccc3cc[n+]2C)c1,/,/,.,/,/,/
COc1ccc(CC2(CO)CCN(C/C=C/c3ccccc3OC)CC2)cc1,.,-90.0,.,.,.,-109.4
